An excerpt weighted towards active compounds, which were near 1.2% of everything screened.
RAD54 branch: RAD54 (human) branch migration inhibition; actives 0.14% (n = 360,000); AID 602329; inhibition, % at 10.4 µM; RAD54 Holliday junction branch migration, FAM/BHQ fluorescence; Q92698;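 active means mean normalized replicate activity at least 40 and at least half of replicates scoring 40 or more; inconclusive means only one of the two criteria met; inactive means mean below 40 and under half of replicates reaching 40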;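 further: inhibitors cause a drop in the FAM fluorescence signal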
Target sequence (Q92698 whole entry, looked up): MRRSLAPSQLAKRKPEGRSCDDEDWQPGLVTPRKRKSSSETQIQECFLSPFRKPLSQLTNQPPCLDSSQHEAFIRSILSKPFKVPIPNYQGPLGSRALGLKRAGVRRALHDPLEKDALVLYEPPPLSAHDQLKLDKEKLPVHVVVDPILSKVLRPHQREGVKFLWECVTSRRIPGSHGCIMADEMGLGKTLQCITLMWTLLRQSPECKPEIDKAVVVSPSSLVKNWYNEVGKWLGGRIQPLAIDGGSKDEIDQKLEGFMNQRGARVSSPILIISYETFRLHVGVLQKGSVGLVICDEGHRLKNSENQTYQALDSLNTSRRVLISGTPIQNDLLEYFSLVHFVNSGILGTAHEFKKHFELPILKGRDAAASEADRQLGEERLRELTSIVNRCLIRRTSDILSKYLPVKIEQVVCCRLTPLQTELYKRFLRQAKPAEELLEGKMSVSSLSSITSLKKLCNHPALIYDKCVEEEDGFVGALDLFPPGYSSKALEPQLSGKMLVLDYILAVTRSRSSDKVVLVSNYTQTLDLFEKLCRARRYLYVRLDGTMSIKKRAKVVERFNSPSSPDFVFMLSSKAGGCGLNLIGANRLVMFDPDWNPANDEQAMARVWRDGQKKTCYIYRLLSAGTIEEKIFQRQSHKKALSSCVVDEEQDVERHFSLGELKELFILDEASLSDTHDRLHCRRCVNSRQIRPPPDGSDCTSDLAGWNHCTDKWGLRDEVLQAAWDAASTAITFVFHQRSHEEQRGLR
CASP6 VEID inh: caspase-6 (human) enzyme inhibition; inhibition, % at 12.5 µM; actives 0.53% (n = 350,000); purified caspase-6, Z-VEID-R110 cleavage fluorescence; P55212;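 active means mean inhibition across replicates at least about 35%, with every replicate also reaching that limit, limit read from the data; inconclusive means only one of the two criteria met; inactive means neither criterion met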
N-glyco inh: blocks N-linked glycosylation in D54 reporter cells; D54 ERlucT glycosylation luciferase reporter, 24 h; percent of 100 nM tunicamycin response; reporter increase, % at 12.5 µM; actives 0.23% (n = 360,000);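 active means mean luciferase reporter signal, scaled so untreated is 0 and the glycosylation-blocking control 100, at or above a set limit in every replicate; inconclusive means mean reaches the limit but not every replicate does; inactive means mean below the limit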;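 further: luciferase carries N-glycosylation sites so blocking glycosylation raises the light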
RAD52 inh: inhibitors of human RAD52 DNA annealing. actives 0.46% (n = 360,000). recombinant RAD52 DNA annealing, FRET fluorescence. P43351. AID 651710. inhibition, % at 18.7 µM;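 active means every replicate showing at least 50% inhibition; inconclusive means mean inhibition at least 50% but not in every replicate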
MLL AF4-AF9 inh: inhibitors of human MLL-AF4/AF9 interaction. AlphaScreen, biotin-AF4 peptide binding to FLAG-AF9. inhibition, % at 10 µM. actives 0.47% (n = 350,000);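 active means every replicate reaching a set inhibition limit, whatever the replicate mean, cut at about 25% in these data; inconclusive means mean inhibition reaches that limit but some replicates miss it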
Of the large screens only hits and unclear results are named; the others gave an inactive call.

CCN1CCn2c3c(c4cc(Cl)ccc42)CCCC31 (centres undefined)	none (no result: CASP6 VEID inh, RAD52 inh)
CCN(CC)C(=O)COc1ccc(/C(C)=N/NC(=O)c2ccccc2O)cc1	CASP6 VEID inh 38.5 (no result: RAD54 branch)
CCN1CCN(Cc2ccc(NC(=O)c3ccc(C)c(/C=C/c4cnc(Nc5cc(N6CCNCC6)nc(C)n5)cn4)c3)cc2C(F)(F)F)CC1	RAD54 branch 104.9 (no result: CASP6 VEID inh, RAD52 inh, MLL AF4-AF9 inh)
CC(=O)Nc1ccc(/C(C)=N/Nc2nc(Nc3ccccc3)nc(N3CCOCC3)n2)cc1	none (no result: RAD54 branch)
CN1C(=O)c2cccc3c(S(=O)(=O)Nc4ccccn4)ccc1c23	N-glyco inh 40.8 (no result: RAD54 branch, CASP6 VEID inh, RAD52 inh, MLL AF4-AF9 inh)
CCCNC(=O)C[C@H]1CC[C@H]2[C@@H](COc3ccc(NC(=O)c4ccc(OC)cc4)cc3C(=O)N2C)O1	none (no result: CASP6 VEID inh, N-glyco inh, RAD52 inh, MLL AF4-AF9 inh)
C[C@@H]1CCCCO[C@H](CN(C)Cc2ccc3c(c2)OCO3)[C@@H](C)CN([C@@H](C)CO)C(=O)c2cc(NS(=O)(=O)c3ccc(Cl)cc3)ccc2O1	RAD52 inh 61 (no result: N-glyco inh)
N#Cc1cccc(-c2ccc3c(c2)[C@H]2[C@H](CCN2C(=O)c2ccncc2)[C@H](CO)N3)c1	none (no result: CASP6 VEID inh, N-glyco inh, RAD52 inh, MLL AF4-AF9 inh)
C[C@@H]1CCCCO[C@@H](CN(C)C(=O)Cc2ccccc2)[C@@H](C)CN([C@@H](C)CO)C(=O)c2cc(NC(=O)C3CCCCC3)ccc2O1	none (no result: CASP6 VEID inh, N-glyco inh, RAD52 inh, MLL AF4-AF9 inh)
C[C@@H]1CN([C@@H](C)CO)C(=O)c2cccc(NC(=O)C3CCOCC3)c2O[C@H]1CN(C)CC1CCCCC1	none (no result: N-glyco inh)
COc1cccc2c1C(=O)C=C(C)C2=O	none
CCN(CC)c1ccc(/C=C2\C(=O)N(c3nnc(C)c(=O)[nH]3)N=C2C)cc1	CASP6 VEID inh 36.1, N-glyco inh 43.1
O=C(CC1CC1)N1CC2(C1)[C@H](c1ccccc1)[C@@H](CO)N2Cc1ccccc1	none (no result: RAD54 branch, N-glyco inh)
Cc1cc(N2C(=O)C(O)=C(C(=O)c3cc4ccccc4o3)C2c2ccc(Br)cc2)no1 (centres undefined)	CASP6 VEID inh 47.6
CCCCCCC(=O)N(O)C1CC(=O)N(Cc2ccccc2)C1=O (centres undefined)	N-glyco inh 49.2 (no result: CASP6 VEID inh, RAD52 inh)
C[C@@H]1CCCCO[C@@H](CN(C)Cc2ccc(C(F)(F)F)cc2)[C@H](C)CN([C@H](C)CO)C(=O)c2cc(N(C)C)ccc2O1	MLL AF4-AF9 inh 40.1 (no result: N-glyco inh)
CC(C)c1cccc(-c2ccc3c(c2)S(=O)(=O)c2cccc(C(=O)NCc4ccccc4Cl)c2C3=O)c1	N-glyco inh 196.9 (no result: CASP6 VEID inh, RAD52 inh, MLL AF4-AF9 inh)
CCN1C(=O)Nc2cccc3cccc1c23	N-glyco inh 30.3
C[C@@H]1CN([C@@H](C)CO)C(=O)c2cc(NS(=O)(=O)c3ccc(Cl)cc3)ccc2O[C@H]1CN(C)Cc1ccccc1	MLL AF4-AF9 inh 25 (no result: N-glyco inh)
CC(=O)c1ccccc1NS(=O)(=O)c1cccc2nsnc12	CASP6 VEID inh 56.0
CCn1cc(C(=O)NCCCN(C)C)c(=O)c2cc(F)c(N3CCN(C)CC3)cc21	none (no result: MLL AF4-AF9 inh)
CN1C(=O)c2cc(NC(=O)C3CCC3)ccc2OC[C@H]2O[C@@H](CC(=O)NCC3CCCCC3)CC[C@H]21	none (no result: RAD54 branch, N-glyco inh)
CN1CCN(C(=O)c2cccc(-c3cc(O)c4ncccc4c3)c2)CC1	none (no result: CASP6 VEID inh, MLL AF4-AF9 inh)
CCOC(=O)c1c(N)n(-c2ccc(N)cc2)c2nc3ccccc3nc12	none (no result: RAD54 branch)
CC(=O)c1ccc(N(C)C)c2c(N(C)C)cccc12	none (no result: CASP6 VEID inh, RAD52 inh, MLL AF4-AF9 inh)
Cc1ccc(S(=O)(=O)N(C)C[C@@H]2Oc3ccc(NC(=O)NC4CCCCC4)cc3CC(=O)N([C@@H](C)CO)C[C@H]2C)cc1	none (no result: N-glyco inh)
CC1(c2nnc(-c3ccc(F)cc3)o2)CC(c2cccnc2)=NO1 (centres undefined)	none
COc1cccc(S(=O)(=O)Nc2ccc(C(=O)N3CCCCCC3)cc2)c1	none
CCOC(=O)c1sc(NC(=O)C2C3C=CC(C3)C2C(=O)O)nc1C (centres undefined)	CASP6 VEID inh 54.8
N#C[C@@H]1[C@@H](c2ccccc2)[C@H](CO)N1C(=O)C1CCCC1	none (no result: N-glyco inh)
CC(C)CCNc1nc(-c2ccco2)c2c(c1C#N)CCCC2	none (no result: CASP6 VEID inh, RAD52 inh, MLL AF4-AF9 inh)
CC(=O)Nc1ccc2ccccc2c1	none (no result: CASP6 VEID inh, RAD52 inh, MLL AF4-AF9 inh)
C[C@H]1CCCCO[C@@H](CN(C)Cc2ccc(C(=O)O)cc2)[C@@H](C)CN([C@@H](C)CO)C(=O)c2cc(NC(=O)c3ccncc3)ccc2O1	RAD52 inh 105.8 (no result: N-glyco inh)
O=C(CCN1C(=O)/C(=C/c2cccs2)SC1=S)N1CCCCC1	N-glyco inh 49.8
CC(c1ccccc1)N1C(=O)c2cccnc2C1=O (centres undefined)	none
O=C(C[C@H]1CC[C@H]2[C@@H](COC[C@H](O)CN2C(=O)c2cccnc2)O1)NCc1ccc(-c2ccccc2)cc1	none (no result: N-glyco inh)
C[C@@H]1CN([C@@H](C)CO)C(=O)c2cc(C3=CCCCC3)cnc2O[C@@H]1CN(C)Cc1ccccn1	none (no result: N-glyco inh)
Cc1nc2cc(C(=O)O)ccc2n1C1CCCCC1	none
O=Cc1cccc(OC(=O)/C=C/c2ccco2)c1	CASP6 VEID inh 87.5
Cc1ccccc1S(=O)(=O)N1[C@@H]2CNC[C@H]1[C@@H]2c1ccc(-c2ccc(C#N)cc2)cc1	CASP6 VEID inh 40 (no result: RAD54 branch, N-glyco inh)
C[C@H]1CCCCO[C@H](CN(C)Cc2ccc(C(=O)O)cc2)[C@@H](C)CN([C@@H](C)CO)C(=O)c2cc(NC(=O)c3ccncc3)ccc2O1	RAD52 inh 102.0 (no result: N-glyco inh)
O=C(CCl)Nc1cc(-c2ccccc2)nn1-c1ccccc1	N-glyco inh inconclusive (no result: CASP6 VEID inh, RAD52 inh, MLL AF4-AF9 inh)
O=C1c2ccccc2C(=O)c2c(NCc3cccnc3)cccc21	none (no result: CASP6 VEID inh, RAD52 inh, MLL AF4-AF9 inh)
O=C(Nc1cccc(-c2ccccc2)c1)N1CCN(C(=O)Nc2cccc(-c3ccccc3)c2)CC1	CASP6 VEID inh 38.7
Cc1ccc(S(=O)(=O)N(C)C[C@@H]2Oc3ncc(-c4ccc(F)cc4)cc3C(=O)N([C@H](C)CO)C[C@@H]2C)cc1	none (no result: N-glyco inh)
CC1(c2nnc(-c3ccncc3)o2)CC(c2ccc(F)cc2)=NO1 (centres undefined)	MLL AF4-AF9 inh 33.9
COc1ccc(Nc2ccccc2N)cc1	MLL AF4-AF9 inh 40.0 (no result: RAD54 branch)
C#CCOCCOCCOCCNc1nc(N2CCN(C(=O)Cn3cc(CCCCN)nn3)CC2)nc(N2CCN(C(=O)[C@H]([C@@H](C)CC)n3cc(CCCCN)nn3)CC2)n1	MLL AF4-AF9 inh 25.5
CC(=O)[C@@]1(O)Cc2c(O)c3c(c(O)c2[C@H](O[C@H]2C[C@H](N)[C@H](O)[C@H](C)O2)C1)C(=O)c1ccccc1C3=O	MLL AF4-AF9 inh 25
Oc1ccc(/C=N/Nc2ccnc3cc(Cl)ccc23)cc1O	CASP6 VEID inh 46.6 (no result: RAD54 branch)
Nc1nc(Sc2ccc([N+](=O)[O-])c3nonc23)c2[nH]cnc2n1	CASP6 VEID inh 72.1, N-glyco inh inconclusive (no result: RAD54 branch)
COc1ccccc1CCNCc1ccc(OC)c(OCc2ccccc2)c1	N-glyco inh 34 (no result: CASP6 VEID inh, RAD52 inh, MLL AF4-AF9 inh)
Nc1cc2c(cc1Br)-c1c(C(=O)O)cccc1C2O (centres undefined)	N-glyco inh 35 (no result: RAD54 branch)
C/C=C/c1ccc2c(c1)O[C@H](CN(C)Cc1cncnc1)[C@H](C)CN([C@@H](C)CO)S2(=O)=O	none (no result: N-glyco inh)
O=C(C[C@H]1C=C[C@H](NC(=O)Nc2ccc3c(c2)OCO3)[C@@H](CO)O1)NCc1ccc(Cl)cc1	none (no result: N-glyco inh)
NC(=O)C1CCN(C2=C(Cl)C(=O)c3ccccc3C2=O)CC1	N-glyco inh 78.3 (no result: CASP6 VEID inh, RAD52 inh, MLL AF4-AF9 inh)
COc1ccc2c(c1)[C@H]1[C@H](CO2)[C@H](c2ccccc2)[C@]2(C)C(=O)Nc3cc(F)ccc3C(=O)N12	N-glyco inh 40.9
CCOC(=O)c1sc(N2C(=O)C(O)=C(C(=O)c3ccco3)C2c2ccco2)nc1C (centres undefined)	CASP6 VEID inh 39.3
Cc1ccc([N+](=O)[O-])cc1NC(=O)C(C)N1CCCCC1 (centres undefined)	CASP6 VEID inh 40.0 (no result: RAD54 branch)
COc1ccc(CN(C)C[C@@H]2OCCCC[C@H](C)Oc3ccc(NS(=O)(=O)c4ccc(F)cc4)cc3C(=O)N([C@H](C)CO)C[C@@H]2C)cc1	RAD52 inh 53 (no result: N-glyco inh)
